This is part of a sample that, as a whole, favours compounds with a hit. Of some 79,000 tested, about 15% had one in any assay. The source made the active and inactive calls. Cut-off read from the data, not from the text of the source: active = growth inhibition above about 70%; inactive = the rest.
Experiments:
[1] = NCI Yeast Anticancer Drug Screen. Data for the rad52 strain (AID 147);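 note: 0% = growth of vehicle-treated control cultures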; settings: S. cerevisiae rad52 mutant growth inhibition, stronger effect = higher value
Summary of the method: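 Inhibition of yeast growth, referenced to vehicle controls, was the measured output for a strain with defective DNA damage repair.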

[2] = NCI Yeast Anticancer Drug Screen. Data for the wt1 strain (AID 149);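 note: 0% = growth of vehicle-treated wt1 cultures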; settings: S. cerevisiae wt1 strain (SPY 50644) growth inhibition, stronger effect = higher value
Summary of the method: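 Yeast wt1 strain exposed to compounds; growth inhibition measured relative to vehicle-treated controls.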

[3] = NCI Yeast Anticancer Drug Screen. Data for the rad50EPP+ strain (AID 151);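 note: 0% = growth of vehicle-treated control cultures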; settings: S. cerevisiae rad50 mutant strain, stronger effect = higher value
Summary of the method: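 Genetically defined yeast (rad50EPP+, DNA damage repair alteration) is grown with compound, and inhibition of growth is expressed relative to vehicle-treated controls.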

[4] = NCI Yeast Anticancer Drug Screen. Data for the rad50 strain (AID 155);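 note: 0% = growth of vehicle-only cultures of the same strain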; settings: S. cerevisiae rad50 strain growth inhibition, stronger effect = higher value
Summary of the method: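 Yeast carrying a defined DNA repair defect were exposed to test compounds, and growth was compared with vehicle-treated controls to give percent inhibition.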

[5] = NCI Yeast Anticancer Drug Screen. Data for the mec2-1 strain (AID 157); settings: S. cerevisiae mec2-1 strain, stronger effect = higher value
Summary of the method: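 Each compound was tested on mec2-1 yeast, a strain altered in DNA damage repair or cell cycle control. Growth inhibition is reported relative to vehicle.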

[6] = NCI Yeast Anticancer Drug Screen. Data for the rad14 strain (AID 159);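 note: 0% = growth of vehicle-treated control cultures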; settings: S. cerevisiae rad14 strain growth inhibition, stronger effect = higher value
Summary of the method: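 Yeast cells carrying a defined DNA-repair defect were exposed to compounds, and growth inhibition was calculated relative to vehicle-treated control cultures.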

[7] = NCI Yeast Anticancer Drug Screen. Data for the sgs1 mgt1 strain (AID 161);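 note: 0% = growth of cultures given vehicle only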; settings: S. cerevisiae sgs1 mgt1 strain, stronger effect = higher value
Summary of the method: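 Read-out: growth inhibition vs vehicle controls. Cells: mutant yeast strain deficient in DNA damage repair.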

[8] = NCI Yeast Anticancer Drug Screen. Data for the CLN2oe strain (AID 163);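 note: 0% = growth of vehicle-only control cultures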; settings: S. cerevisiae CLN2oe strain, stronger effect = higher value
Summary of the method: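 First, the altered yeast strain was treated with each compound; second, its growth was measured; finally, inhibition was derived by comparison with vehicle controls.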

[9] = NCI Yeast Anticancer Drug Screen. Data for the cln2 rad14 strain (AID 165);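 note: 0% = growth equal to vehicle treated cultures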; settings: S. cerevisiae cln2 rad14 strain, stronger effect = higher value
Summary of the method: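 Test compounds were added to cln2 rad14 yeast cultures; inhibition of growth was then determined by comparison with vehicle treatment.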

[10] = NCI Yeast Anticancer Drug Screen. Data for the bub3 strain (AID 167); settings: S. cerevisiae bub3 mutant strain, stronger effect = higher value
Summary of the method: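 Compounds were applied to a genetically altered yeast strain carrying a cell-cycle control defect. Growth inhibition was scored against vehicle-treated controls.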

[11] = NCI Yeast Anticancer Drug Screen. Data for the mlh1 strain (AID 171);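 note: 0% = growth of vehicle-treated control cultures of the same strain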; settings: S. cerevisiae mlh1 strain growth inhibition, stronger effect = higher value
Summary of the method: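 Inhibition values reflect reduced yeast growth in the presence of compound, referenced to vehicle controls, using a strain chosen for its alteration in DNA repair or cell cycle control.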

[12] = NCI Yeast Anticancer Drug Screen. Data for the sgs1 strain (AID 173);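 note: 0% = growth of vehicle-only control cultures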; settings: S. cerevisiae sgs1 mutant, stronger effect = higher value
Summary of the method: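 Vehicle-treated cultures served as reference for growth inhibition of a yeast strain altered in DNA damage repair or cell cycle control after compound exposure.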

[13] = NCI Yeast Anticancer Drug Screen. Data for the mlh1 rad18 strain (AID 175); settings: S. cerevisiae mlh1 rad18 strain growth inhibition, stronger effect = higher value
Summary of the method: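 Inhibition values reflect reduced growth of mutant yeast versus vehicle-treated controls following compound exposure; the mutations affect DNA damage repair.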

[14] = NCI Yeast Anticancer Drug Screen. Data for the rad18 strain (AID 177); settings: S. cerevisiae rad18 mutant growth inhibition, stronger effect = higher value
Summary of the method: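 Steps: expose repair-mutant yeast to compound; measure growth; express as inhibition relative to vehicle control.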

[15] = NCI Yeast Anticancer Drug Screen. Data for the wt2 strain (AID 169);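 note: 0% = growth of vehicle-treated yeast cultures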; settings: S. cerevisiae wt2 strain growth inhibition, stronger effect = higher value
Summary of the method: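 The panel's yeast strains carry defined changes in DNA repair or cell cycle genes. Each strain is grown with compound, and growth loss is scored relative to vehicle.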

[16] = at 5.0 µM (retest, dose inferred, filed as 0.5)
[17] = at 50.0 µM (retest, dose inferred, filed as 5.0)

Measured: growth inhibition

COc1cc(/C=C/c2sc3ccccc3[n+]2C)ccc1N(C)C
inactive: [1]; at 1.2 µM 1% | [1]; at 3.7 µM -2% | [1]; at 11.0 µM 0% | [1]; at 33.0 µM 67% | [2]; at 1.2 µM 0% | [2]; at 3.7 µM -1% | [2]; at 11.0 µM -1% | [2]; at 33.0 µM 30% | [3]; at 1.2 µM -1% | [3]; at 3.7 µM 4% | [3]; at 11.0 µM 11% | [3]; at 33.0 µM 31% | [4]; at 1.2 µM -4% | [4]; at 3.7 µM 6% | [4]; [16] 3% | [4]; at 11.0 µM -18% | [4]; at 33.0 µM 65% | [4]; [17] 4% | [4]; at 50.0 µM 67.8% | [5]; at 1.2 µM 0% | [5]; at 3.7 µM 0% | [5]; [16] 3% | [5]; at 11.0 µM 2% | [5]; at 33.0 µM 69% | [5]; [17] 0% | [5]; at 50.0 µM 61.1% | [6]; at 1.2 µM -4% | [6]; at 3.7 µM -7% | [6]; at 11.0 µM -2% | [7]; [16] 2% | [7]; [17] 7% | [8]; at 1.2 µM -5% | [8]; at 3.7 µM -2% | [8]; at 11.0 µM -2% | [8]; at 33.0 µM 50% | [9]; [16] -2% | [9]; [17] -1% | [9]; at 50.0 µM 33.6% | [10]; at 1.2 µM -2% | [10]; at 3.7 µM 1% | [10]; [16] 3% | [10]; at 11.0 µM -2% | [10]; at 33.0 µM 68% | [10]; at 50.0 µM 64.5% | [11]; at 1.2 µM 0% | [11]; at 3.7 µM -4% | [11]; at 11.0 µM -3% | [12]; at 1.2 µM 0% | [12]; at 3.7 µM 0% | [12]; at 11.0 µM -1% | [13]; [16] -11% | [13]; [17] -6% | [14]; at 1.2 µM 2% | [14]; at 3.7 µM 5% | [14]; at 11.0 µM 2%
active: [1]; at 100.0 µM 93% | [2]; at 100.0 µM 97% | [3]; at 100.0 µM 87% | [4]; at 100.0 µM 96% | [5]; at 100.0 µM 98% | [6]; at 33.0 µM 88% | [6]; at 100.0 µM 99% | [7]; at 50.0 µM 93.5% | [8]; at 100.0 µM 96% | [10]; [17] 85% | [10]; at 100.0 µM 97% | [11]; at 33.0 µM 71% | [11]; at 100.0 µM 98% | [12]; at 33.0 µM 82% | [12]; at 100.0 µM 97% | [13]; at 50.0 µM 92.5% | [14]; at 33.0 µM 73% | [14]; at 100.0 µM 96%

CC[C@@]1(OC(=O)CCC(=O)O)C(=O)OCc2c1cc1n(c2=O)Cc2cc3ccccc3nc2-1
active: [1]; at 1.2 µM 78% | [1]; at 3.7 µM 87% | [1]; at 11.0 µM 92% | [1]; at 33.0 µM 95% | [1]; at 100.0 µM 94% | [2]; at 100.0 µM 90% | [3]; at 11.0 µM 79% | [3]; at 33.0 µM 85% | [3]; at 100.0 µM 89% | [4]; at 1.2 µM 79% | [4]; at 3.7 µM 86% | [4]; [16] 85% | [4]; at 11.0 µM 91% | [4]; at 33.0 µM 94% | [4]; [17] 94% | [4]; at 50.0 µM 80.7% | [4]; at 100.0 µM 94% | [5]; at 33.0 µM 89% | [5]; [17] 94% | [5]; at 50.0 µM 85.9% | [5]; at 100.0 µM 94% | [6]; at 100.0 µM 89% | [7]; [17] 91% | [7]; at 50.0 µM 76.3% | [8]; at 33.0 µM 73% | [8]; at 100.0 µM 87% | [9]; [17] 72% | [10]; [17] 89% | [10]; at 100.0 µM 86% | [15]; at 100.0 µM 87% | [11]; at 33.0 µM 70% | [11]; at 100.0 µM 83% | [12]; at 33.0 µM 80% | [12]; at 100.0 µM 88% | [13]; [17] 85% | [14]; at 100.0 µM 81%
inactive: [2]; at 1.2 µM 4% | [2]; at 3.7 µM -2% | [2]; at 11.0 µM 7% | [2]; at 33.0 µM 57% | [3]; at 1.2 µM 14% | [3]; at 3.7 µM 47% | [5]; at 1.2 µM 6% | [5]; at 3.7 µM 6% | [5]; [16] 11% | [5]; at 11.0 µM 66% | [6]; at 1.2 µM 14% | [6]; at 3.7 µM -2% | [6]; at 11.0 µM 31% | [6]; at 33.0 µM 69% | [7]; [16] 30% | [8]; at 1.2 µM 10% | [8]; at 3.7 µM 21% | [8]; at 11.0 µM 33% | [9]; [16] 5% | [9]; at 50.0 µM 37.5% | [10]; at 1.2 µM -15% | [10]; at 3.7 µM -11% | [10]; [16] 16% | [10]; at 11.0 µM 4% | [10]; at 33.0 µM 62% | [10]; at 50.0 µM 64.2% | [15]; at 1.2 µM -13% | [15]; at 3.7 µM -19% | [15]; at 11.0 µM -7% | [15]; at 33.0 µM 69% | [11]; at 1.2 µM -9% | [11]; at 3.7 µM -7% | [11]; at 11.0 µM 2% | [12]; at 1.2 µM 18% | [12]; at 3.7 µM 21% | [12]; at 11.0 µM 31% | [13]; [16] 16% | [14]; at 1.2 µM 6% | [14]; at 3.7 µM 10% | [14]; at 11.0 µM 27% | [14]; at 33.0 µM 68%

c1ccc2c(c1)ccc1c3ccncc3ccc21
active: [1]; at 3.7 µM 80% | [1]; at 11.0 µM 99% | [1]; at 33.0 µM 99% | [1]; at 100.0 µM 95% | [2]; at 33.0 µM 99% | [2]; at 100.0 µM 97% | [3]; at 3.7 µM 86% | [3]; at 11.0 µM 98% | [3]; at 33.0 µM 98% | [3]; at 100.0 µM 92% | [4]; at 3.7 µM 74% | [4]; [16] 90% | [4]; at 11.0 µM 98% | [4]; at 33.0 µM 99% | [4]; [17] 94% | [4]; at 50.0 µM 97.8% | [4]; at 100.0 µM 93% | [5]; at 11.0 µM 85% | [5]; at 33.0 µM 99% | [5]; [17] 95% | [5]; at 50.0 µM 98.2% | [5]; at 100.0 µM 98% | [6]; at 11.0 µM 90% | [6]; at 33.0 µM 99% | [6]; at 100.0 µM 96% | [7]; [17] 97% | [7]; at 50.0 µM 98% | [8]; at 11.0 µM 93% | [8]; at 33.0 µM 99% | [8]; at 100.0 µM 96% | [9]; [17] 96% | [9]; at 50.0 µM 96% | [10]; at 11.0 µM 93% | [10]; at 33.0 µM 99% | [10]; [17] 96% | [10]; at 50.0 µM 97.1% | [10]; at 100.0 µM 98% | [11]; at 11.0 µM 83% | [11]; at 33.0 µM 99% | [11]; at 100.0 µM 96% | [12]; at 11.0 µM 96% | [12]; at 33.0 µM 99% | [12]; at 100.0 µM 94% | [13]; [17] 94% | [13]; at 50.0 µM 97.5% | [14]; at 11.0 µM 96% | [14]; at 33.0 µM 99% | [14]; at 100.0 µM 94%
inactive: [1]; at 1.2 µM 15% | [2]; at 1.2 µM -6% | [2]; at 3.7 µM -3% | [2]; at 11.0 µM 47% | [3]; at 1.2 µM 35% | [4]; at 1.2 µM 12% | [5]; at 1.2 µM 3% | [5]; at 3.7 µM 4% | [5]; [16] -15% | [6]; at 1.2 µM 9% | [6]; at 3.7 µM 15% | [7]; [16] -15% | [8]; at 1.2 µM 0% | [8]; at 3.7 µM 13% | [9]; [16] -11% | [10]; at 1.2 µM 8% | [10]; at 3.7 µM 35% | [10]; [16] 16% | [11]; at 1.2 µM 4% | [11]; at 3.7 µM 2% | [12]; at 1.2 µM -3% | [12]; at 3.7 µM 12% | [13]; [16] -4% | [14]; at 1.2 µM -2% | [14]; at 3.7 µM 18%

Source: PubChem BioAssay (NCI)
